Measured values: PubChem BioAssay (NCI)
About 79,000 compounds went through this panel and 15% of them were active in at least one assay; those are over-represented in the sample as a whole. Calls of active or inactive are those of the source. Rule as the data show it: active = growth inhibition above about 70%; inactive = the rest.

Columns and labels:
[1] = NCI Yeast Anticancer Drug Screen. Data for the rad52 strain (AID 147);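 also: 0% = growth of vehicle-treated control cultures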; conditions: S. cerevisiae rad52 mutant growth inhibition, stronger effect = higher value
How it was run: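 Screen used a yeast mutant impaired in DNA repair. After compound exposure, growth was measured. Values reflect inhibition compared with vehicle-treated cells.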

[2] = NCI Yeast Anticancer Drug Screen. Data for the wt1 strain (AID 149);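 also: 0% = growth of vehicle-treated wt1 cultures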; conditions: S. cerevisiae wt1 strain (SPY 50644) growth inhibition, stronger effect = higher value
How it was run: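 Yeast wt1 strain exposed to compounds; growth inhibition measured relative to vehicle-treated controls.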

[3] = NCI Yeast Anticancer Drug Screen. Data for the rad50EPP+ strain (AID 151);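 also: 0% = growth of vehicle-treated control cultures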; conditions: S. cerevisiae rad50 mutant strain, stronger effect = higher value
How it was run: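 Exposing the rad50EPP+ strain to each compound, growth was compared with vehicle-only cultures to give inhibition.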

[4] = NCI Yeast Anticancer Drug Screen. Data for the mgt1 strain (AID 153); conditions: S. cerevisiae mgt1 mutant growth inhibition, stronger effect = higher value
How it was run: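 Genetically defined yeast (mgt1) treated with compound; inhibition of growth expressed against vehicle-treated controls.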

[5] = NCI Yeast Anticancer Drug Screen. Data for the rad50 strain (AID 155);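 also: 0% = growth of vehicle-only cultures of the same strain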; conditions: S. cerevisiae rad50 strain growth inhibition, stronger effect = higher value
How it was run: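 Yeast carrying a defined DNA repair defect were exposed to test compounds, and growth was compared with vehicle-treated controls to give percent inhibition.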

[6] = NCI Yeast Anticancer Drug Screen. Data for the mec2-1 strain (AID 157); conditions: S. cerevisiae mec2-1 strain, stronger effect = higher value
How it was run: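 Readout is yeast growth inhibition, normalised to vehicle-treated controls, in the mec2-1 strain exposed to compound.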

[7] = NCI Yeast Anticancer Drug Screen. Data for the rad14 strain (AID 159);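 also: 0% = growth of vehicle-treated control cultures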; conditions: S. cerevisiae rad14 strain growth inhibition, stronger effect = higher value
How it was run: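 Yeast cells carrying a defined DNA-repair defect were exposed to compounds, and growth inhibition was calculated relative to vehicle-treated control cultures.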

[8] = NCI Yeast Anticancer Drug Screen. Data for the sgs1 mgt1 strain (AID 161);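 also: 0% = growth of cultures given vehicle only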; conditions: S. cerevisiae sgs1 mgt1 strain, stronger effect = higher value
How it was run: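 Growth of a repair-deficient yeast mutant was monitored after compound treatment and expressed as inhibition relative to vehicle-treated cultures.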

[9] = NCI Yeast Anticancer Drug Screen. Data for the CLN2oe strain (AID 163);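 also: 0% = growth of vehicle-only control cultures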; conditions: S. cerevisiae CLN2oe strain, stronger effect = higher value
How it was run: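 Values reflect how much compound exposure reduced yeast growth, referenced to vehicle-exposed cells. Assay organism is a strain with a defined genetic change affecting cell-cycle control.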

[10] = NCI Yeast Anticancer Drug Screen. Data for the cln2 rad14 strain (AID 165);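 also: 0% = growth equal to vehicle treated cultures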; conditions: S. cerevisiae cln2 rad14 strain, stronger effect = higher value
How it was run: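 Relative to vehicle controls, growth inhibition of compound-treated cln2 rad14 yeast was recorded.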

[11] = NCI Yeast Anticancer Drug Screen. Data for the bub3 strain (AID 167); conditions: S. cerevisiae bub3 mutant strain, stronger effect = higher value
How it was run: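 Compounds were applied to a genetically altered yeast strain carrying a cell-cycle control defect. Growth inhibition was scored against vehicle-treated controls.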

[12] = NCI Yeast Anticancer Drug Screen. Data for the wt2 strain (AID 169);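 also: 0% = growth of vehicle-treated yeast cultures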; conditions: S. cerevisiae wt2 strain growth inhibition, stronger effect = higher value
How it was run: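 Values express reduction in yeast growth under compound treatment, referenced to vehicle-treated cells.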

[13] = NCI Yeast Anticancer Drug Screen. Data for the mlh1 strain (AID 171);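 also: 0% = growth of vehicle-treated control cultures of the same strain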; conditions: S. cerevisiae mlh1 strain growth inhibition, stronger effect = higher value
How it was run: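 Steps: expose the defined-mutant yeast strain to compound; expose a parallel culture to vehicle; measure growth; express compound effect as inhibition relative to the vehicle culture.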

[14] = NCI Yeast Anticancer Drug Screen. Data for the sgs1 strain (AID 173);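 also: 0% = growth of vehicle-only control cultures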; conditions: S. cerevisiae sgs1 mutant, stronger effect = higher value
How it was run: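 Treat defined-mutant yeast with compound; measure growth; calculate inhibition relative to vehicle-treated cells.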

[15] = NCI Yeast Anticancer Drug Screen. Data for the mlh1 rad18 strain (AID 175); conditions: S. cerevisiae mlh1 rad18 strain growth inhibition, stronger effect = higher value
How it was run: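 Test agents were incubated with a yeast strain of defined genotype (DNA damage repair defect). Inhibition of growth was derived by comparison with vehicle-exposed cultures.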

[16] = NCI Yeast Anticancer Drug Screen. Data for the rad18 strain (AID 177); conditions: S. cerevisiae rad18 mutant growth inhibition, stronger effect = higher value
How it was run: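 A genetically defined yeast mutant impaired in DNA damage repair was treated with test compounds, then its growth was measured against cultures receiving vehicle alone.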

[17] = at 5.0 µM (retest, dose inferred, filed as 0.5)
[18] = at 50.0 µM (retest, dose inferred, filed as 5.0)

Measured: growth inhibition

CCOC(=O)[C@H]1Nc2ccc(OC)cc2C2c3ccccc3CC21 (stereo partly specified)
active: [1]; at 100.0 µM 90% | [2]; at 100.0 µM 90% | [4]; at 100.0 µM 83% | [5]; at 50.0 µM 70% | [5]; at 100.0 µM 91% | [6]; at 100.0 µM 88% | [7]; at 100.0 µM 82% | [9]; at 100.0 µM 89% | [11]; [18] 83% | [11]; at 100.0 µM 90% | [12]; at 100.0 µM 85% | [13]; at 100.0 µM 86% | [14]; at 33.0 µM 71% | [14]; at 100.0 µM 90%
inactive: [1]; at 1.2 µM -22% | [1]; at 3.7 µM -27% | [1]; at 11.0 µM -20% | [1]; at 33.0 µM 57% | [2]; at 1.2 µM -29% | [2]; at 3.7 µM -27% | [2]; at 11.0 µM -25% | [2]; at 33.0 µM 50% | [3]; at 1.2 µM -25% | [3]; at 3.7 µM -19% | [3]; at 11.0 µM -23% | [3]; at 33.0 µM 10% | [3]; at 100.0 µM 4% | [4]; at 1.2 µM -40% | [4]; at 3.7 µM -46% | [4]; at 11.0 µM -46% | [4]; at 33.0 µM 28% | [5]; at 1.2 µM -21% | [5]; at 3.7 µM -12% | [5]; [17] 19% | [5]; at 11.0 µM -19% | [5]; at 33.0 µM 34% | [5]; [18] 9% | [6]; at 1.2 µM -48% | [6]; at 3.7 µM -21% | [6]; [17] -9% | [6]; at 11.0 µM -48% | [6]; at 33.0 µM 29% | [6]; [18] 13% | [6]; at 50.0 µM 34.1% | [7]; at 1.2 µM -54% | [7]; at 3.7 µM -49% | [7]; at 11.0 µM -50% | [7]; at 33.0 µM 0% | [8]; [17] 8% | [8]; [18] 53% | [8]; at 50.0 µM 55.5% | [9]; at 1.2 µM -23% | [9]; at 3.7 µM -28% | [9]; at 11.0 µM -21% | [9]; at 33.0 µM 39% | [10]; [17] 20% | [10]; [18] 37% | [10]; at 50.0 µM 57% | [11]; at 1.2 µM -26% | [11]; at 3.7 µM -19% | [11]; [17] 4% | [11]; at 11.0 µM -27% | [11]; at 33.0 µM 51% | [11]; at 50.0 µM 53.4% | [12]; at 1.2 µM -4% | [12]; at 3.7 µM -14% | [12]; at 11.0 µM -7% | [12]; at 33.0 µM 55% | [13]; at 1.2 µM -29% | [13]; at 3.7 µM -21% | [13]; at 11.0 µM -38% | [13]; at 33.0 µM 46% | [14]; at 1.2 µM 22% | [14]; at 3.7 µM 15% | [14]; at 11.0 µM 24% | [15]; [17] -13% | [15]; [18] 34% | [15]; at 50.0 µM 60.4%

COc1ccc(C(=O)c2ccccc2C(=O)c2ccccc2OC)cc1
inactive: [1]; at 1.2 µM -1% | [1]; at 3.7 µM -2% | [1]; at 11.0 µM 1% | [1]; at 33.0 µM 6% | [1]; at 100.0 µM 14% | [2]; at 1.2 µM -2% | [2]; at 3.7 µM 1% | [2]; at 11.0 µM -6% | [2]; at 33.0 µM -7% | [2]; at 100.0 µM -4% | [3]; at 1.2 µM 5% | [3]; at 3.7 µM 9% | [3]; at 11.0 µM 11% | [3]; at 33.0 µM 15% | [3]; at 100.0 µM 13% | [4]; at 1.2 µM -1% | [4]; at 3.7 µM -1% | [4]; at 11.0 µM -2% | [4]; at 33.0 µM -1% | [4]; at 100.0 µM 7% | [5]; at 1.2 µM -1% | [5]; at 3.7 µM 1% | [5]; [17] 7% | [5]; at 11.0 µM -1% | [5]; at 33.0 µM 4% | [5]; [18] 46% | [5]; at 50.0 µM 12.8% | [5]; at 100.0 µM 10% | [6]; at 1.2 µM -2% | [6]; at 3.7 µM 1% | [6]; [17] -10% | [6]; at 11.0 µM 1% | [6]; at 33.0 µM 7% | [6]; [18] 16% | [6]; at 50.0 µM 10.1% | [6]; at 100.0 µM 11% | [7]; at 1.2 µM -3% | [7]; at 3.7 µM -5% | [7]; at 11.0 µM -5% | [7]; at 33.0 µM -1% | [7]; at 100.0 µM 8% | [8]; [17] 17% | [8]; [18] 55% | [8]; at 50.0 µM 15.4% | [9]; at 1.2 µM 2% | [9]; at 3.7 µM -15% | [9]; at 11.0 µM 0% | [9]; at 33.0 µM 7% | [9]; at 100.0 µM 24% | [10]; [17] 9% | [10]; [18] 35% | [10]; at 50.0 µM 13.7% | [11]; at 1.2 µM -1% | [11]; at 3.7 µM 3% | [11]; [17] 16% | [11]; at 11.0 µM 7% | [11]; at 33.0 µM 27% | [11]; at 50.0 µM 39.5% | [11]; at 100.0 µM 43% | [12]; at 1.2 µM -1% | [12]; at 3.7 µM -2% | [12]; at 11.0 µM -5% | [12]; at 33.0 µM -2% | [12]; at 100.0 µM 1% | [13]; at 1.2 µM 1% | [13]; at 3.7 µM -2% | [13]; at 11.0 µM -1% | [13]; at 33.0 µM 4% | [13]; at 100.0 µM 15% | [14]; at 1.2 µM -1% | [14]; at 3.7 µM -2% | [14]; at 11.0 µM 0% | [14]; at 33.0 µM 9% | [14]; at 100.0 µM 15% | [15]; [17] 30% | [15]; [18] 68% | [15]; at 50.0 µM 20.7% | [16]; at 1.2 µM -1% | [16]; at 3.7 µM -5% | [16]; at 11.0 µM -4% | [16]; at 33.0 µM 3% | [16]; at 100.0 µM 12%
active: [11]; [18] 79%
